Compound activity deposited in PubChem by The Scripps Research Institute Molecular Screening Center.
CHRM4 PAM: potentiates acetylcholine response at human M4 receptor; P08173; CHO-K1 hM4/Gqi5, Fluo-8 calcium fluorescence, ACh EC20; 0% = ACh EC20, 100% = maximal ACh; activation, % at 3 µM; 360,000 compounds, 0.4% hits;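 active = activation above its plate's cutoff, the mean activation of sample wells plus 3 SD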
Target sequence (P08173 whole entry, looked up): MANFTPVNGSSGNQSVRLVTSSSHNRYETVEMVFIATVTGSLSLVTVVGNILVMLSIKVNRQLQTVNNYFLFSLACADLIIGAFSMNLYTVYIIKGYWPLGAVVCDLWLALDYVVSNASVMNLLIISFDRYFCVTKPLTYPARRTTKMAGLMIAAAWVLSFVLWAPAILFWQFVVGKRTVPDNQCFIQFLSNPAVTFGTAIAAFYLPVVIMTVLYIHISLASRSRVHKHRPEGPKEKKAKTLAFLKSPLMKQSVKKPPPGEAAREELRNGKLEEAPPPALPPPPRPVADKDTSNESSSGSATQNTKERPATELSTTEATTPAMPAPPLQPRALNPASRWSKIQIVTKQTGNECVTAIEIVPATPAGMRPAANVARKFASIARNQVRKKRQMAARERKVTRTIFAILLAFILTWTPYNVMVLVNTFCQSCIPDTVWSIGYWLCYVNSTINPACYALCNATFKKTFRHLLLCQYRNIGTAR
CHO-K1 Ca ag: nonselective activator or artifact in parental CHO-K1 cells. Fluo-8 calcium fluorescence; scaled to maximal ATP response, vehicle zero. activation, % at 3 µM. 360,000 compounds, 0.48% hits. AID 602248; in the data active = activation above about 15%;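 note: untransfected CHO-K1 host cells lacking M1 receptor as counterscreen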
M1 PAM parental: counter-screen for M1 PAMs: effect in parental CHO-K1 cells. 360,000 compounds, 0.02% hits. activation, % at 3 µM. ATP EC20, Fluo-8 calcium fluorescence; 0% at ATP EC20, 100% at ATP max;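 active = activation above the run cutoff, the mean activation of all test compounds plus 3 SD, cut at about 40% in these data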;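 note: peak over basal fluorescence ratio in a 140 s read after ATP addition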
CHO-K1 Ca antag: nonselective inhibitor or artifact in parental CHO-K1 cells | ATP-induced calcium, Fluo-8 fluorescence | inhibition, % at 3 µM | 360,000 compounds, 0.6% hits;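 active = inhibition above a per-plate cutoff, the plate's mean sample inhibition plus 3 SD, cut at about 24% in these data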;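 note: 0% = DMSO plus EC80 ATP and 100% = DMSO alone without ATP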
M4 ag: agonists of human muscarinic M4 receptor (CHRM4). P08173. activation, % at 3 µM. 360,000 compounds, 0.14% hits. CHO-K1 hM4/Gqi5, Fluo-8 calcium fluorescence; vehicle 0%, full acetylcholine response 100%. AID 624127;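 active = activation above the run mean over all test wells plus 3 SD, cut at about 32% in these data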;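 note: peak over basal fluorescence ratio per well then scaled between controls; 0% = DMSO wells and 100% = acetylcholine at EC100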
M4 antag: CHRM4 antagonism in calcium assay. P08173. CHO-hM4 cells, ACh EC80, Fluo-8 calcium fluorescence. inhibition, % at 3 µM. 360,000 compounds, 0.73% hits;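 active = inhibition above its plate's cutoff, the mean inhibition of sample wells plus 3 SD, cut at about 27% in these data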;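 note: 0% = acetylcholine EC80 with DMSO and 100% = DMSO without agonist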
The depositor's hits bear a star. The list is not random: actives were taken first. Their share in the collection is about 2%.

SMILES	CHRM4 PAM	CHO-K1 Ca ag	M1 PAM parental	CHO-K1 Ca antag	M4 ag	M4 antag
CCOC(=O)Cc1csc(SCC(=O)Nc2cccc(Cl)c2)n1	-4	7	-7	15	10	3
O=c1cc(O)c2c(=O)n(-c3ccccc3)c3c(c2o1)CCCCCC3	-8	0	-12	24*	0	8
CCOc1ccc(CCNC(=O)c2cc(S(=O)(=O)N3CCOCC3)ccc2C)cc1OCC	-2	1	3	0	1	-1
CCOc1ccc(CN(C(=O)c2cc3ccccc3oc2=O)C2CCS(=O)(=O)C2)cc1 (centres undefined)	-6	1	6	-9	2	-1
CCCCC1NC(C(=O)O)CS1 (centres undefined)	-5	0	0	6	1	7
Cc1ccc(-c2nnn(CC(=O)N(CC(=O)NC3CCCCC3)c3cccc(F)c3)n2)o1	1	20*	3	1	3	-3
CCOc1cc(/C=C2\CCC/C(=C\c3cc(Cl)c(O)c(OCC)c3)C2=O)cc(Cl)c1O	-23	2	-5	12	3	47*
O=C(O)c1cccc2c1C(=O)c1ccc(-c3ccc(F)cc3F)cc1S2(=O)=O	10	0	25	-10	1	4
Cc1nc2sc(C(c3ccc(Cl)cc3)N3CC(C)OC(C)C3)c(O)n2n1 (centres undefined)	17*	0	1	20	2	-2
CCN(CC(=O)Nc1cccc(S(=O)(=O)N(C)c2ccccc2)c1)Cc1cccs1	6	2	12	0	6	-6
CNc1ccc(C(O)(C(F)(F)F)C(F)(F)F)cc1C(O)(C(F)(F)F)C(F)(F)F	0	0	-8	35*	-1	5
S=C(NCCc1cccc(Cl)c1)NCc1ccccc1	0	1	-1	-2	7	-11
c1cc2c(cc1Nc1nc(-c3ccc4c(c3)OCO4)cs1)OCCO2	8	0	-1	26*	1	2
Cc1ccc(C)c(OCCC(=O)OCC(=O)NCCNC(=O)COC(=O)CCOc2cc(C)ccc2C)c1	-15	15	-16	27*	27	38*
CCc1cccc(NS(=O)(=O)c2c(C)nc3sc(CC)nn3c2=O)c1	-18	2	3	1	7	29*
CNC(=O)COC(=O)/C=C/c1cccc(F)c1	3	0	19	-13	2	4
COc1ccc(/C=C/CN2CCC(Oc3ccc(C(=O)N4CCCCC4)cc3)CC2)cc1	-15	3	2	1	4	31*
NC(=O)C1=C(c2ccccc2)c2ccccc2C1=O	6	2	-18	28*	9	14
O=C(O)c1ccc(CN2C(=O)c3ccc(Oc4ccc([N+](=O)[O-])cc4)cc3C2=O)cc1	-5	0	-13	15	1	-1
OC(c1ccc(Cl)c(F)c1)c1ncc(-c2cccc3ccccc23)[nH]1 (centres undefined)	7	1	-2	8	5	3
O=C(C[n+]1cc(-c2ccc(F)cc2)n2c1CCC2)N1c2ccccc2Sc2ccccc21	-17	1	27	-12	1	81*
COc1ccc(CCN2C(=O)CS/C2=N\NC(=O)c2cccs2)cc1OC	-4	18*	10	0	4	-2
COC(=O)c1ccc(CN2CCC(Oc3cccc(C(=O)N4CCCC4)c3)CC2)cc1	-16	2	4	-2	4	95*
COc1ccc(NS(=O)(=O)c2ccc3c(c2)OCCO3)cc1OC	-4	14	-2	36*	15	-5
C#Cc1ccc(NC(=O)C2(C)CCN2C(=O)C2(c3ccccc3)CCCC2)cc1 (centres undefined)	-9	0	7	-6	-1	-6
SMILES	CHRM4 PAM	CHO-K1 Ca ag	M1 PAM parental	CHO-K1 Ca antag	M4 ag	M4 antag
CCN(CC)CC#CCOC(c1ccccc1)c1ccccc1	-24	1	24	-15	-1	30*
O=C(CCN1CCOCC1)N1c2ccccc2Sc2ccc(Cl)cc21	-19	2	10	-10	1	57*
Cc1ccc(NS(=O)(=O)c2ccc(C(=O)N3CC(C)CC(C)C3)cc2)cc1 (centres undefined)	-19	53*	-6	36*	107*	35*
COCCn1cnc2c1c(=O)n(CC(=O)Nc1cc(C)on1)c(=O)n2Cc1ccccc1	24*	0	21	-7	1	4
CNc1nc2cc([N+](=O)[O-])c([N+](=O)[O-])cc2nc1NC	-9	18*	-8	39*	18	13
Cc1cc(C(=O)CN2C(=O)NC(C)(c3ccc(F)c(F)c3)C2=O)c(C)n1C1CC1 (centres undefined)	1	12	21	-2	21	-4
O=C(c1ccco1)N1N=C(c2ccc3nccnc3c2)CC1c1ccccc1 (centres undefined)	4	4	47*	-38	6	-7
CCOc1ccc(C(=O)CN2C(=O)NC3(CCCc4ccccc43)C2=O)cc1 (centres undefined)	2	2	18	1	5	-13
Cc1cc(C)c(-c2c(O)c3cccc4c3n(c2=O)CCC4)c(C)c1	-3	3	13	0	0	0
COc1ccc(-c2cc(CNc3nc4cc(-c5ccccc5C)sc4c(=O)n3C)on2)cc1	2	0	3	-5	0	-10
CCC1CCCCN1S(=O)(=O)c1ccc(NC(=O)c2nc(S(C)(=O)=O)ncc2Cl)cc1 (centres undefined)	-12	2	-12	13	11	59*
CCCCNC(=O)c1ccc(Cc2cn(C)c3ccccc23)nc1	7	0	-8	10	1	-9
COc1cc(CN2CCC(C(=O)N3CCN(c4ccccc4F)CC3)CC2)cc(OC)c1O	6	0	-5	33*	0	9
COc1ccc(/C=C2\SC(=S)NC2=O)cc1OS(=O)(=O)c1ccc(NC(C)=O)cc1	1	2	16	-11	3	-7
O=C(NNC(=O)c1ccc(Oc2ccc(C3SCCS3)cc2)o1)c1ccc(Cl)cc1	-34	10	4	5	18	27*
Cc1cccc(CS(=O)(=O)Cc2ccc(C(=O)NCc3cccs3)o2)c1	3	27*	5	2	5	-10
Cc1c(O)cc2c(c1O)C(=O)CC(c1ccccc1)O2 (centres undefined)	-17	26*	-14	85*	60*	94*
